According to PubChem BioAssay:
Records with an inconclusive call do not appear. The source made the active and inactive calls. Unless noted, no cut-off is given here; in the data, nearly all actives have AC50 up to about 27 µM.

Assay: growth inhibition of DIPG glioma cells, dose response, cell-based, JHH-DIPG-1, MIPE4.0, CellTiter-Glo, qHTS (AID 1347062);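 for AC50: cells exposed to compound for two days before readout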
Conditions: JHH-DIPG-1 viability, CellTiter-Glo ATP luminescence

Row | Structure (SMILES) | outcome | AC50
1 | CCC(=O)O[C@]1(C(=O)SCF)[C@H](C)C[C@H]2[C@@H]3C[C@H](F)C4=CC(=O)C=C[C@]4(C)[C@@]3(F)[C@@H](O)C[C@@]21C | inactive | 
2 | CC1(C)O[C@@H]2C[C@H]3[C@@H]4C[C@H](F)C5=CC(=O)C=C[C@]5(C)[C@@]4(F)[C@@H](O)C[C@]3(C)[C@]2(C(=O)CO)O1 | inactive | 
3 | Cc1cn[nH]c1 |  | 0.105 µM (active)
4 | CC(=O)O[C@H]1C[C@@H]2CC[C@@H]3[C@H](CC[C@@]4(C)[C@H]3C[C@H]([N+]3(C)CCCCC3)[C@@H]4OC(C)=O)[C@@]2(C)C[C@@H]1N1CCCCC1 | inactive | 
5 | NCCS(=O)(=O)O | inactive | 
6 | C#C[C@]1(O)CC[C@H]2[C@@H]3CCc4cc(OC)ccc4[C@H]3CC[C@@]21C | inactive | 
7 | O=C(O)CSCC(=O)NC1CCSC1=O (stereo not given) | inactive | 
8 | COc1ncnc(NS(=O)(=O)c2ccc(N)cc2)c1OC | inactive | 
9 | Cc1cc2c(C(C)C)c(O)c(O)c(C=O)c2c(O)c1-c1c(C)cc2c(C(C)C)c(O)c(O)c(C=O)c2c1O |  | 18.7 µM (active)
10 | Oc1ccc(OCc2ccccc2)cc1 | inactive | 
11 | CCOC(=O)O[C@]1(C(=O)OCCl)CC[C@H]2[C@@H]3CCC4=CC(=O)C=C[C@]4(C)[C@H]3[C@@H](O)C[C@@]21C | inactive | 
12 | Cc1nc(-c2ccc(OCC(C)C)c(C#N)c2)sc1C(=O)O | inactive | 
13 | Cc1cnc(C(=O)O)c[n+]1[O-] | inactive | 
14 | CO[C@@H]1[C@@H](OC(N)=O)[C@@H](O)[C@H](Oc2ccc3c(O)c(NC(=O)c4ccc(O)c(CC=C(C)C)c4)c(=O)oc3c2C)OC1(C)C | inactive | 
15 | COCCCOc1cc(C[C@@H](C[C@H](N)[C@@H](O)C[C@H](C(=O)NCC(C)(C)C(N)=O)C(C)C)C(C)C)ccc1OC | inactive | 
16 | CN1CCN2c3ccccc3Cc3ccccc3C2C1 (stereo not given) | inactive | 
17 | C[C@@H]1CN(c2c(F)c(N)c3c(=O)c(C(=O)O)cn(C4CC4)c3c2F)C[C@H](C)N1 | inactive | 
18 | O=NN(CCCl)C(=O)NC1CCCCC1 | inactive | 
19 | CCC(C)n1ncn(-c2ccc(N3CCN(c4ccc(OC[C@H]5CO[C@](Cn6cncn6)(c6ccc(Cl)cc6Cl)O5)cc4)CC3)cc2)c1=O (stereo not given in full) | inactive | 
20 | O=P(O)(O)C(O)(Cc1cccnc1)P(=O)(O)O | inactive | 
21 | CN(C)c1ccc2nc3ccc(=[N+](C)C)cc-3sc2c1 |  | 2.96 µM (active)
22 | CC1=C(C)C(=O)C(C(CCCCCC(=O)O)c2ccccc2)=C(C)C1=O (stereo not given) | inactive | 
23 | C#CCN[C@@H]1CCc2ccccc21 | inactive | 
24 | CCCCCN(C)CCC(O)(P(=O)(O)O)P(=O)(O)O | inactive | 

Assay: growth inhibition of DIPG glioma cells, dose response, cell-based, SU-DIPG-IV, MIPE4.0, CellTiter-Glo, qHTS (AID 1347063; cut-off not given, nearly all actives have AC50 up to about 30 µM;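 note: compound exposure lasted 48 hours before the viability readout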)
Conditions: SU-DIPG-IV viability, CellTiter-Glo ATP luminescence

Row | Structure (SMILES) | AC50 | outcome
25 | CCCCN(CCCC)CCC(O)c1cc2c(Cl)cc(Cl)cc2c2cc(C(F)(F)F)ccc12 (stereo not given) | 20.9 µM (active) | 
26 | CCC(=O)O[C@]1(C(=O)SCF)[C@H](C)C[C@H]2[C@@H]3C[C@H](F)C4=CC(=O)C=C[C@]4(C)[C@@]3(F)[C@@H](O)C[C@@]21C |  | inactive
27 | Cc1cn[nH]c1 | 3.32 µM (active) | 
28 | CC(=O)O[C@H]1C[C@@H]2CC[C@@H]3[C@H](CC[C@@]4(C)[C@H]3C[C@H]([N+]3(C)CCCCC3)[C@@H]4OC(C)=O)[C@@]2(C)C[C@@H]1N1CCCCC1 |  | inactive
29 | NCCS(=O)(=O)O |  | inactive
30 | C#C[C@]1(O)CC[C@H]2[C@@H]3CCc4cc(OC)ccc4[C@H]3CC[C@@]21C |  | inactive
31 | O=C(O)CSCC(=O)NC1CCSC1=O (stereo not given) |  | inactive
32 | COc1ncnc(NS(=O)(=O)c2ccc(N)cc2)c1OC |  | inactive
33 | Cc1cc2c(C(C)C)c(O)c(O)c(C=O)c2c(O)c1-c1c(C)cc2c(C(C)C)c(O)c(O)c(C=O)c2c1O | 18.7 µM (active) | 
34 | Oc1ccc(OCc2ccccc2)cc1 |  | inactive
35 | Cc1nc(-c2ccc(OCC(C)C)c(C#N)c2)sc1C(=O)O |  | inactive
36 | Cc1cnc(C(=O)O)c[n+]1[O-] |  | inactive
37 | CO[C@@H]1[C@@H](OC(N)=O)[C@@H](O)[C@H](Oc2ccc3c(O)c(NC(=O)c4ccc(O)c(CC=C(C)C)c4)c(=O)oc3c2C)OC1(C)C |  | inactive
38 | CN1CCN2c3ccccc3Cc3ccccc3C2C1 (stereo not given) |  | inactive
39 | C[C@@H]1CN(c2c(F)c(N)c3c(=O)c(C(=O)O)cn(C4CC4)c3c2F)C[C@H](C)N1 |  | inactive
40 | CNC[C@H](O)[C@@H](O)[C@H](O)[C@H](O)CO |  | inactive
41 | CN(C)c1ccc2nc3ccc(=[N+](C)C)cc-3sc2c1 | 5.9 µM (active) | 
42 | CC1=C(C)C(=O)C(C(CCCCCC(=O)O)c2ccccc2)=C(C)C1=O (stereo not given) |  | inactive
43 | C#CCN[C@@H]1CCc2ccccc21 |  | inactive
44 | CCCCCN(C)CCC(O)(P(=O)(O)O)P(=O)(O)O |  | inactive

Assay: growth inhibition of DIPG glioma cells, dose response, cell-based, SU-DIPG-XIII, MIPE5.0, CellTiter-Glo, qHTS (AID 1347064; cut-off not given, nearly all actives have AC50 up to about 23 µM;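 for AC50: cells exposed to compound for 48 hours before the viability read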)
Conditions: SU-DIPG-XIII viability, CellTiter-Glo ATP luminescence

Row | Structure (SMILES) | AC50 | outcome
45 | CCCCN(CCCC)CCC(O)c1cc2c(Cl)cc(Cl)cc2c2cc(C(F)(F)F)ccc12 (stereo not given) | 16.6 µM (active) | 
46 | CC1(C)O[C@@H]2C[C@H]3[C@@H]4C[C@H](F)C5=CC(=O)C=C[C@]5(C)[C@@]4(F)[C@@H](O)C[C@]3(C)[C@]2(C(=O)CO)O1 |  | inactive
47 | Cc1cn[nH]c1 |  | inactive
48 | C#C[C@]1(O)CC[C@H]2[C@@H]3[C@H](C)CC4=C(CCC(=O)C4)[C@H]3CC[C@@]21C |  | inactive
49 | C#C[C@]1(O)CC[C@H]2[C@@H]3CCc4cc(O)ccc4[C@H]3CC[C@@]21C |  | inactive
50 | C#C[C@]1(O)CC[C@H]2[C@@H]3CCc4cc(OC)ccc4[C@H]3CC[C@@]21C |  | inactive
51 | COc1ncnc(NS(=O)(=O)c2ccc(N)cc2)c1OC |  | inactive
52 | COc1cc2c(N3CCN(C(=O)Nc4ccc(OC(C)C)cc4)CC3)ncnc2cc1OCCCN1CCCCC1 |  | inactive
53 | Cc1cc2c(C(C)C)c(O)c(O)c(C=O)c2c(O)c1-c1c(C)cc2c(C(C)C)c(O)c(O)c(C=O)c2c1O | 10.5 µM (active) | 
54 | Oc1ccc(OCc2ccccc2)cc1 |  | inactive
55 | CCOC(=O)O[C@]1(C(=O)OCCl)CC[C@H]2[C@@H]3CCC4=CC(=O)C=C[C@]4(C)[C@H]3[C@@H](O)C[C@@]21C |  | inactive
56 | Cc1nc(-c2ccc(OCC(C)C)c(C#N)c2)sc1C(=O)O |  | inactive
57 | Cc1cnc(C(=O)O)c[n+]1[O-] |  | inactive
58 | CO[C@@H]1[C@@H](OC(N)=O)[C@@H](O)[C@H](Oc2ccc3c(O)c(NC(=O)c4ccc(O)c(CC=C(C)C)c4)c(=O)oc3c2C)OC1(C)C |  | inactive
59 | C[C@@H]1CN(c2c(F)c(N)c3c(=O)c(C(=O)O)cn(C4CC4)c3c2F)C[C@H](C)N1 |  | inactive
60 | O=NN(CCCl)C(=O)NC1CCCCC1 |  | inactive
61 | CNC[C@H](O)[C@@H](O)[C@H](O)[C@H](O)CO |  | inactive
62 | O=P(O)(O)C(O)(Cc1cccnc1)P(=O)(O)O |  | inactive
63 | CN(C)c1ccc2nc3ccc(=[N+](C)C)cc-3sc2c1 | 2.63 µM (active) | 
64 | C#CCN[C@@H]1CCc2ccccc21 |  | inactive
65 | CCCCCN(C)CCC(O)(P(=O)(O)O)P(=O)(O)O |  | inactive
